Assay results published in publication PMC4336329 (PLoS ONE, 2015).
Among all 310,000 compounds or so, about 14,000 (4.5%) showed an effect of 50% or more. The effect is printed as a negative number. The full list was thinned out, with strong results kept by preference.

target: human ether-à-go-go-related gene (hERG) potassium channel (human, UniProt Q12809); assay: primary screen, population patch clamp on CHO cells stably expressing hERG; higher = less effect of the substance
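Further: peak tail current of the secondary pulse compared with the same well before compound.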

human ether-à-go-go-related gene (hERG) potassium channel, sequence (Q12809 whole entry, looked up): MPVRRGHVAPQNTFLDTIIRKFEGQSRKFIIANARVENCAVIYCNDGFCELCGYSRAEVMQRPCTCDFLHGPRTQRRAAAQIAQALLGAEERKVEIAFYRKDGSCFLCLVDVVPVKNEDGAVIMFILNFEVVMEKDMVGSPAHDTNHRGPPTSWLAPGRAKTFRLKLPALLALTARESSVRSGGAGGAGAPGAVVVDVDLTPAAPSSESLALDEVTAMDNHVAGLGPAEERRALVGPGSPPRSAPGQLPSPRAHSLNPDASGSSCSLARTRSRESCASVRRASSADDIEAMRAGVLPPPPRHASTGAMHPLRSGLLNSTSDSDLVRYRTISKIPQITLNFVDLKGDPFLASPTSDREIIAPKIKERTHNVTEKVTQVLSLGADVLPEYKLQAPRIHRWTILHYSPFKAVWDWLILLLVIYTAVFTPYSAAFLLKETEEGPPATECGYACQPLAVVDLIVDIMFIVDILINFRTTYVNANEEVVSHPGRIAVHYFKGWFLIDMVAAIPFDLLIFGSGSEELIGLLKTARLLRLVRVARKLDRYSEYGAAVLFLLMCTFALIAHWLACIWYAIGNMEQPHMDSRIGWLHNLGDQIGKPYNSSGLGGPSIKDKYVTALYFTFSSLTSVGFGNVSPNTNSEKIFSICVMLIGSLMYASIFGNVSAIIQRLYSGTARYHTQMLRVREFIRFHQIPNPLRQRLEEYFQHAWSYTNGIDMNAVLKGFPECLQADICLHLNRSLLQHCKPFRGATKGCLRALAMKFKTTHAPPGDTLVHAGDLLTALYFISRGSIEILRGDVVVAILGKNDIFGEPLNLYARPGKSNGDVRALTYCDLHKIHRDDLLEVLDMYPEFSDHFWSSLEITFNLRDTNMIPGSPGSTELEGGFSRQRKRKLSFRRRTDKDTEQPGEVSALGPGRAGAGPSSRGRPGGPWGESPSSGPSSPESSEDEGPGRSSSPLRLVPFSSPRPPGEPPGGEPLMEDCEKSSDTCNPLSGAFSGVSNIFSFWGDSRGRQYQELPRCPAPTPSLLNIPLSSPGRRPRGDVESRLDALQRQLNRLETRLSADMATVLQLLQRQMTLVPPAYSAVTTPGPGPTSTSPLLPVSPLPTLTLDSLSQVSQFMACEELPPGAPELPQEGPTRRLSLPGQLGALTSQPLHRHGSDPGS

Row | Compound | hERG current change (%, negative = inhibition) at 10uM [%]
1 | Cc1cc(Nc2c(C)n(C)n(-c3ccccc3)c2=O)n2c(nc3ccccc32)c1C#N | -73.6
2 | Cc1ccc2nc(C3CCN(CC(=O)N4CCCCCC4)CC3)[nH]c2c1 | -22.2
3 | CNC(=O)NC(=O)C(C)N1CCN(C/C=C/c2ccccc2)CC1 (centres unmarked) | -63
4 | Cc1ccc(C(=O)C[n+]2ccc3ccccc3c2)cc1.[Br-] | -33.6
5 | CC(C(=O)N1CCCc2c1c(=O)oc1ccc(O)cc21)N1CCc2ccccc2C1 (centres unmarked) | -56.5
6 | O=[N+]([O-])c1ccc(Cl)c(S(=O)(=O)/N=C(/c2ccccc2)N2CCOCC2)c1 | 3.91
7 | COc1ccccc1NC(=O)CCc1c(C)nc2c(-c3ccc(F)cc3)c(C)nn2c1C | -20.3
8 | COc1ccc(-c2nn3c(-c4ccccn4)nnc3s2)cc1OC | 10.6
9 | Cc1nc(Cc2nnc(SCC(=O)N(C)c3ccccc3)o2)cs1 | 15.9
10 | COc1ccc(CC(=O)NCC2CCCN(Cc3ccccc3OC)C2)cc1 (centres unmarked) | 10.5
11 | O=C(Nc1ccc(-c2nc3ccccc3o2)cc1)c1ccc(N2C(=O)C3C4C=CC(C4)C3C2=O)cc1 (centres unmarked) | 3.26
12 | Cc1ccnc(-n2c(C)cc(/C=C3\C(=O)NC(=S)N(C)C3=O)c2C)c1 | 12.9
13 | Cc1cc(CNC(=O)CC2C(=O)NCCN2Cc2ccc(-c3ccccc3)cc2)nn1C (centres unmarked) | -4.68
14 | CCOc1ccccc1NC(=O)CSc1nnc(-c2ccccc2Cl)n1Cc1ccco1 | -32
15 | Cc1nc(NCc2ccc3c(c2)OCO3)c2nnn(Cc3ccccc3)c2n1 | -13.9
16 | Cc1nc2ccccc2c(=O)n1/N=C/c1ccc(O)cc1 | 10.9
17 | OC1CCN(C(c2ccc3ncccc3c2)c2nnnn2C2CCCCC2)CC1 (centres unmarked) | -31.8
18 | Cc1noc(C)c1COc1cccc(C(=O)OC(C)C(=O)Nc2c(C)n(C)n(-c3ccccc3)c2=O)c1 (centres unmarked) | 4.8
19 | CC12CCC(C(=O)N(CCCCN3CCN(Cc4ccccc4)CC3)C1=O)C2(C)C.Cl (centres unmarked) | -45.2
20 | CCCCN(C)C(=O)c1nc2ccccn2c1CN1CCN(c2ncccn2)CC1 | -10.2
21 | Cc1cc(N2CCN(c3nc4ccccc4s3)CC2)n2ncnc2n1 | -77.6
22 | Cc1ccc(C)c(-c2cc(C(=O)Nc3cccc(C(=O)O)c3)c3ccccc3n2)c1 | 20.3
23 | O=C(O)C(=O)O.O=C(c1ccccc1)N1CCN(C2CCCCCC2)CC1 | -28.8

Row | Compound | hERG current change (%, negative = inhibition) at 10uM [%]
24 | O=c1c2ccccc2nc(/C=C/c2ccc(Br)cc2)n1CCCO | 0.999
25 | O=C(c1ccccn1)N1CCCC(N2CCN(c3ccc(F)cc3)CC2)C1 (centres unmarked) | -37.2
26 | Cn1c2ccccc2c2cc(C(=O)NNS(=O)(=O)c3ccc(F)cc3)sc21 | -5.97
27 | CNC(=O)N1c2ccccc2NC(=O)CC1C (centres unmarked) | 9.32
28 | O=C(CN1CCC(NC(=O)Nc2ccccc2)CC1)Nc1ccc([N+](=O)[O-])cc1 | -64.4
29 | CCc1c(C)sc(NC(=O)c2cc(-c3ccc(O)cc3)on2)c1C#N | 11.2
30 | C=CCn1c(=N)c(C(=O)NCCCOC)cc2c(=O)n3cc(C)ccc3nc21 | -57.3
31 | COc1ccc(OC)c(C(c2nnnn2C2CCCC2)N2CCc3ccccc3C2)c1 (centres unmarked) | -11.1
32 | O=C(O)C(=O)O.O=[N+]([O-])c1cccc(OCCCN2CCC(Cc3ccccc3)CC2)c1 | -78.1
33 | Cc1ccc(CNC(=O)/C=C/c2ccc(S(=O)(=O)NCc3ccco3)cc2)cc1 | -1.37
34 | CN(C)CCNS(=O)(=O)c1ccc(N2CCN(c3ccc(F)cc3)CC2)c([N+](=O)[O-])c1 | -62.4
35 | Cc1cccc(C(=O)N2CCCC(CCC(=O)N3CCN(c4ccccn4)CC3)C2)c1C (centres unmarked) | -17.3
36 | CCOc1ccc(-n2c(SCC(=O)Nc3cc(C(=O)O)ccc3Cl)nc3ccccc3c2=O)cc1 | 28.8
37 | COc1ccc(CN2C(=O)c3cccnc3C2=O)cc1S(=O)(=O)N1CCOc2ccc(C)cc21 | -11.6
38 | Cc1ccc(OCC(=O)Nc2ccc(S(=O)(=O)Nc3ccccn3)cc2)cc1C | 24.4
39 | O=C(Nc1cccnc1)c1ccc(S(=O)(=O)N2CCCCCC2)cc1 | 5.14
40 | O=C(NC1CC2CCCC(C1)N2Cc1ccc(F)cc1)c1ccc(F)cc1 (centres unmarked) | -70.8
41 | Cl.N=c1sccn1CC(=O)Nc1ccc2c(c1)CCC2 | -14.1
42 | CC(=O)N=c1scc(-c2ccccc2)n1-c1cccc(O)c1 | 7.32
43 | CC(=O)n1cc(N(C(=O)CCl)c2ccccc2)c2ccccc21 | 1.19
44 | COc1cc(C(=O)N2CCN(c3ccc(C)cc3C)CC2)cc(OC)c1OC | -19.7
45 | NS(=O)(=O)c1ccc(CCNC(=O)c2ccc(Cl)cc2[N+](=O)[O-])cc1 | 16.7
46 | O=c1cc(CO)oc(C(Nc2ccccn2)c2ccc(F)cc2)c1O (centres unmarked) | 9.87

Row | Compound | hERG current change (%, negative = inhibition) at 10uM [%]
47 | Cc1cc(Nc2c(C)cccc2C)n2nc(C)nc2n1 | 3.66
48 | CCOc1ncccc1C(=O)N(CC)CC(=O)NCc1ccc(F)cc1 | 7.12
49 | COC(=O)c1oc2ccc(Br)cc2c1NC(=O)CCCN1C(=O)c2ccccc2C1=O | 17.1
50 | COc1ccccc1/C=C/C=N/N1CCN(Cc2ccccc2)CC1 | -8.94
51 | CC(C)(C)Nc1nc(NCc2cccnc2)nc(N2CCOCC2)n1 | 4.02
52 | CCN1C(=NCCc2ccccn2)N[C@@H](c2cccc(F)c2)C(C(=O)OC)=C1C | -56.7
53 | Cc1ccc2cc(C3CC(c4ccco4)=NN3S(C)(=O)=O)c(Cl)nc2c1 (centres unmarked) | -15
54 | CCN(CC)CCCN(Cc1cc2cc3c(cc2[nH]c1=O)OCO3)C(=S)Nc1ccccc1 | -45.9
55 | CC(Sc1nc2ccccc2c(=O)n1Cc1ccco1)C(=O)c1ccccc1 (centres unmarked) | -53.9
56 | COc1ccc(Cl)cc1NC(=O)CN(C)C(=O)c1cccc(-n2cnnn2)c1 | -53.6
57 | O=C(OCc1ccc([N+](=O)[O-])cc1)C1CC(=O)N(Cc2ccccc2Cl)C1 (centres unmarked) | -66.4
58 | Cc1ccc(C)c(S(=O)(=O)N2CCN(C(=O)CCc3nc4ccccc4c(=O)[nH]3)CC2)c1 | -47.1
59 | Cc1cc(C)cc(NC(=O)N2CCC(NC(=O)c3ccccc3C)CC2)c1 | 5.74
60 | Cc1ccc(C(=O)OCC(=O)N(C)C2CCS(=O)(=O)C2)cc1S(=O)(=O)N1CCCCC1 (centres unmarked) | -16.5
61 | COc1cc(NC(=O)CSc2nnc3ccc(-c4cccnc4)nn23)cc(OC)c1 | -9.05
62 | Cc1occc1C(=O)N/N=C/c1ccc(-c2cccc([N+](=O)[O-])c2)o1 | 1.37
63 | Cc1ccc(NC(=O)Cn2nnc(-c3ccccc3NC(=O)c3cccs3)n2)cc1 | 21.7
64 | COc1cccc(N(CC(=O)NC2CCCC2)C(=O)CCC(=O)Nc2cc(C)on2)c1 | -16.4
65 | CN(C)S(=O)(=O)c1ccc(C(=O)Nc2ccccc2OC(F)(F)C(F)F)cc1 | -16.6
66 | CCOc1ccc(/C=C/C(=O)N(C)CC(=O)Nc2cccc(F)c2)cc1OCC | 10.6
67 | Cc1ccc(NC2CCCN(C(=O)c3ccoc3C)C2)cc1C (centres unmarked) | -1.68
68 | COc1cc2c(c(OC)c1OC)-c1ccc(O)c(=O)cc1[C@@H](N)CC2 | -11.8
69 | COc1cc(/C=C/C(=O)Nc2nnc(CC(C)C)s2)cc(OC)c1OC | -27.8

Row | Compound | hERG current change (%, negative = inhibition) at 10uM [%]
70 | COc1ccc(CCNS(=O)(=O)c2cccc(F)c2)cc1OC | -1.75
71 | O=c1[nH]cc([N+](=O)[O-])cc1Br | 2.05
72 | COCCCNc1ncnc2sc3c(c12)CCC(C)C3 (centres unmarked) | -24.5
73 | COc1ccccc1C1(CCNS(=O)(=O)c2ccc(C)cc2)CCOC(C(C)C)C1 (centres unmarked) | 4.49
74 | CCc1ccc(NC(=S)N(CCN2CCCCC2)Cc2ccco2)cc1 | -75.4
75 | CCCN1C(=O)/C(=c2\s/c(=C3\C=Cc4ccccc4N3CC)c(=O)n2-c2ccccc2)SC1=S | 8.95
76 | CC(C)(C)c1ccc(OCCNC(=S)NC(=O)c2cccnc2)cc1 | -16.3
77 | CCC1C2CC3C4N(C)c5ccccc5C45CC(C2C5O)N3[C@@H]1O (some centres unmarked) | -28.5
78 | Cc1ccc(S(=O)(=O)NCC(c2ccccc2)N2CCCCC2)cc1 (centres unmarked) | 1.79
79 | CCN1CCN(CC(=O)Nc2ccc(N(C)C)cc2)CC1.O=C(O)C(=O)O | -2.52
80 | CN1CCN(CCC(C#N)(c2ccccc2)c2ccccc2)CC1.Cl | -62.9
81 | O=C([O-])c1ccc(-[n+]2c(-c3ccccc3)cc(-c3ccccc3)cc2-c2ccccc2)cc1 | -0.807
82 | COc1ccc(C(c2nnnn2Cc2ccccc2)N2CCN(c3nc4ccccc4s3)CC2)cc1OC.Cl (centres unmarked) | -58.4
83 | OCC[C@H]1C[C@@H](O)[C@H](O)[C@]2(Cc3ccccc3CCO2)O1 | -0.537
84 | Cc1c(Cl)cnc(NC(=O)COC(=O)Cc2coc3ccc4ccccc4c23)c1Cl | -7.96
85 | Cc1cc(=O)[nH]c(SCC(=O)NCCOc2ccccc2)n1 | 1.39
86 | CC(=O)/C(C[N+]1(C)CCCCC1)=N\O.[I-] | 16.4
87 | O=C(O)c1ccc(CSc2nnc(-c3ccco3)o2)cc1 | 2.07
88 | COC(=O)Cn1cc(C(=O)c2ccccc2F)c2ccccc21 | -1.29
89 | Fc1ccc(-n2c(-c3ccc4ccccc4n3)n[nH]c2=S)cc1Cl | 31
